Data: the supplement of paper PMC6555819

Experiments:
Assay in all cases: PBM binding z-score (relative to random genomic background probes); higher = stronger binding; sequences stand for … in GC…GCGATTGACAGCGTAGAATGAAGG
[1] = tested on: PPARg:RXRa DBDmut IVT, anti-RXR (DBD mutation: RXRa K156A/R161A, NR concentration 270 nM, RXRa partner concentration 90 nM)
Outline: (§1)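 Ligand-free nuclear receptor dimers were applied to custom Agilent 4×180K protein-binding microarrays whose double-stranded probes carried direct-repeat seeds, single-nucleotide variants, half-site ablations and random human genomic background sequences in 34-nt variable regions. Incubation lasted 1 h. Binding z-scores were computed against the random background probes from regression-normalized fluorescence.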

[2] = tested on: PPARg:RXRa IVT, anti-PPARg (NR concentration 270 nM, RXRa partner concentration 90 nM)
Outline: as §1

[3] = tested on: PPARg DBDmut:RXRa IVT, anti-PPARg (DBD mutation: PPARg1 K132A/R137A, NR concentration 270 nM, RXRa partner concentration 90 nM)
Outline: as §1

[4] = tested on: PPARg DBDmut IVT, anti-PPARg (DBD mutation: PPARg1 K132A/R137A, NR concentration 270 nM)
Outline: as §1

[5] = tested on: PPARg homodimer (NR concentration 180 nM)
Outline: as §1

[6] = tested on: PXR:RXRa (NR concentration 270 nM, RXRa partner concentration 90 nM)
Outline: as §1

[7] = tested on: PXR homodimer (NR concentration 270 nM)
Outline: as §1

[8] = tested on: RARa:RXR (NR concentration 270 nM, RXRa partner concentration 90 nM)
Outline: as §1

[9] = tested on: RARa homodimer (NR concentration 270 nM)
Outline: as §1

[10] = tested on: RARb:RXRa (NR concentration 270 nM, RXRa partner concentration 90 nM)
Outline: as §1

Sequence	PBM binding z-score [1]	PBM binding z-score [2]	PBM binding z-score [3]	PBM binding z-score [4]	PBM binding z-score [5]	PBM binding z-score [6]	PBM binding z-score [7]	PBM binding z-score [8]	PBM binding z-score [9]	PBM binding z-score [10]
CAAACTAGGTCACAGCGGTCAAAGTCCGTGCGTA	8.22	8.97	2.1	1.7	2.78	3.32	1.36	3.58	1.2	4.58
ACTTTCGGGTCAACGAGGTTATAGCACGCGTATA	3.31	4.16	1.8	1.14	2.32	5.37	6.97	4.91	1.53	4.29
CGTCCAAGGTCAGCAGGCCAGTGAAAGCGACGTG	2.35	2.56	-0.196	-0.403	1.55	2.26	-0.0334	3.14	0.266	5.01
CCTATAAGTTGACCATAAGGGCAACCGAAGCTCG	0.357	0.771	0.17	-0.0168	1.61	0.964	0.7	1.23	1.27	1.8
AATACAGGGTCATCGTAGGACAGAGTACGCACAG	2.91	4.34	1.42	1.38	2.54	4.92	0.871	4.82	0.937	4.22
CCTATTAGTTGACCATAAGGGCAACAGAAGCTCG	0.409	0.628	-0.0621	0.417	1.95	0.896	0.847	1.15	1.6	1.42
TAGCCTAGGTCATTGGGCCAGTAGAGTACGCATC	2.83	3.89	-0.36	-0.247	0.811	1.57	-0.0607	2.13	-0.3	3.54
ATCGGAAGGTCGTGAGGTGAGTATACAGAAAGGC	-0.372	1.37	-0.0584	0.491	1.77	1.71	0.639	2.72	1.05	2.83
TCATATAGGTAGATGCTAGGTGAAAGTCCGATCT	2.54	0.996	0.387	0.246	0.348	0.415	0.366	0.657	0.534	0.174
TCAGACAGGTGAAGGTAACTAAGGTACGCAGTCG	2.56	1.27	0.501	0.42	0.309	0.646	0.152	1.22	0.362	1.24
TCTAGTTGGTCAAAGCTCACACACTCGAAATGCG	2.36	1.86	0.492	0.777	1.1	0.532	-0.0371	0.758	0.56	1.01
CAGCCGAGGTCAGGGCCAGTATAGGAGGAACGTT	1.87	3.21	0.298	-0.547	2.95	3.5	0.241	4.36	0.349	4.81
CGAACTAGGTCAAGGACAGAGAATCTCCGCACGC	8.21	8.28	3.36	1.6	1.59	0.886	-0.0315	1.87	0.29	3.87
GGAACGAGGGCTAGTTGATAGCAGAGTTTGATGG	0.122	-0.508	-0.313	-0.827	-0.214	-0.534	-0.283	-0.627	-0.525	-0.19
TATACAGGGTCAAAGGCCAGATTACGAATGTCGA	2.17	4.84	2.19	3.09	2.87	4.54	0.853	6.01	1.67	4.43
CGTCAAAGTTCAACTAACGTAACGTAAAGCACGC	0.504	1.8	1.16	1.48	3.23	4.55	3.33	3.3	1.91	5.14
GCTAGCAGGCCATATGGGTCACTCAATGACGGGC	1.57	2.68	-0.447	-0.866	-0.0235	0.585	-0.337	1	-0.311	1.62
CCTACTGGGCCAAGGGTCATTGATTCCAATGCTC	3.29	5.63	0.63	-0.667	1.67	3.15	-0.275	3.87	0.1	3.06
TATACAGGGTCAAAGGCAAGAGTACGAATGTCGA	2.4	4.77	3.32	1.87	2.27	3.86	1.15	5.3	1.42	4.43
CCTGCTAGGTCACTGGTCAGCTAAAGCAGCTCGC	4.87	4.51	0.683	-0.736	1.51	1.27	-0.378	2.08	-0.0661	3.92
TCTCGGAGGAGACGAAAGGTCAGAGCTCGACATC	0.912	1.49	-0.00299	-0.844	3.1	3.44	-0.0245	4.57	1.35	3.44
TAGCCTAAGTCATTCAGGGGCCAGTATAGAAAGC	-0.155	-0.0585	0.0399	0.2	0.00647	0.14	-0.297	0.276	-0.483	0.478
CCTTACGGGTCACTCCAGGTTATCGCATCGGAGT	2.41	3.83	-0.0167	-0.117	1.35	4.65	0.118	3.01	0.208	3.55
TTACCAAGGTGAAAGGTCGATGATGCACGCCTTG	2.4	4.78	0.899	1.64	2.36	3.08	-0.143	4.99	0.188	2.98

Sequence	PBM binding z-score [1]	PBM binding z-score [2]	PBM binding z-score [3]	PBM binding z-score [4]	PBM binding z-score [5]	PBM binding z-score [6]	PBM binding z-score [7]	PBM binding z-score [8]	PBM binding z-score [9]	PBM binding z-score [10]
CAATCTAGGTCAAGAGGTCAAAGTCCGCTTCCCG	8.4	8.71	5.68	4.57	9.94	6.5	3.63	8.3	5.1	5.36
CAGGCTAGGTCAGGGCCAGTATAGGAGGAACGTT	1.77	2.27	-0.979	-1.24	0.901	0.235	-0.157	0.946	0.278	3.6
CCTAGTTGGTCAGGAGGTCAAACACCGGATATGA	1.54	3.02	0.223	0.259	3.46	4.59	2.21	5.06	2.09	3.76
CCGAGTTGGTTATGGGGCATTCAGGCAACGGTGA	0.136	0.993	-0.435	-0.836	0.998	0.00372	0.402	0.155	0.692	0.288
CCTACTGGCCCACGAAAGGTCATTGATTCAGTGA	-0.126	0.861	-0.814	-1.14	3	5.2	1.92	5.64	2.79	3.94
CCTACGGGGCCATCAGGTCATTGATATCAACGTT	1.08	2.4	-0.644	-0.657	1.9	2.18	0.639	2.97	0.686	2.86
TCTTGTATATCAAGCAGGTTAAGAAAGCCTGAGT	1.41	0.503	0.561	1.48	0.514	0.624	0.331	0.805	0.189	0.615
ATCTCTAAGTAAGACTCAGTTCAGTGAAGAACGC	0.103	0.218	0.885	1.04	0.659	0.518	1.83	0.541	1.22	0.15
TCTTGTAGAACAGCAGGTTAAGAAAGCTGGCCAA	1.67	0.554	-0.871	-0.593	-0.509	0.0552	-0.772	-0.0223	-1.16	0.0879
TAGCCTAGGTCATTCAGGGACCAGTATAGAAAGC	0.873	2.72	0.102	-0.132	0.904	1.67	-0.229	2.18	-0.017	3.57
GCTCGGAGGACAAGTTCAGAGCTTTGTCCGTAGA	-0.557	-0.546	-1.36	-1.47	-0.526	0.977	0.281	0.489	-1.39	1.92
CCTATTAGTTGACCGTAAGGGCAACCGAAGCTCG	0.0924	0.672	0.0839	-0.0421	1.63	0.919	0.939	1.35	1.56	1.91
TCTTGTAGATCAATAGAGGTTAACAAAGTGCGCT	1.65	1.38	0.608	1.56	0.466	3.82	0.45	2	0.875	1.02
TTACCAAGGTGAGCTGAGGTCGTCGATCCAACTC	0.887	2.1	-0.228	-0.875	-0.188	3.92	0.167	1.43	-0.863	1.8
GGAACGAGGGCATTCGAGTTGAAAGCATGGCGAT	2.58	2.01	-0.14	-0.111	0.301	3.96	1.15	1.18	-0.521	1.71
GCGACTGGGGCATCAGCAGGTTACCATCACTTAA	4.02	3.08	-0.268	-0.441	0.406	-0.239	-0.641	0.272	-0.548	0.891
TCATATAGGTAAAGGCGAAAGTCGAACGATATGA	3.49	2.3	1.22	0.996	0.221	-0.107	0.0413	0.124	0.504	0.399
CCAGAGAGGTGAGAAGGTAACTCAGCCTCGATTA	2.21	1.69	-0.147	-0.518	0.918	0.339	0.0728	1.04	-0.0942	1.57
TCTGCTAGGTCAACGCTGGTCAGCTAATCTGCTA	4.5	4.5	0.648	0.00924	1.34	2	-1.26	2.35	-1.41	4.16
ATACTAAGGTGATCGTGAGGTCGTTGATACTAAC	1.4	1.73	0.74	1.39	1.65	3.74	1.93	2.88	0.716	1.77
GCGACTGGGGCAAAGCAGGTTACCATGAGGTTGG	4.46	3.79	-0.666	-1.4	0.0533	0.378	-0.61	0.383	-0.939	0.981
AGAACGAGGGCAATGAGTTGATACCACGGGTGGC	3.03	2.47	0.451	0.33	0.443	1.66	5.24	0.38	-0.193	2.19
CCAACTAGGTCAAGAGGTCAAAGTCCGCTTCCCG	8.09	8.02	4.07	5.47	8.09	6.37	2.79	8.12	3.13	5.34
TGAACGAGGTTAAAGATCAGGGAACGTGGCGTCG	1.29	2.81	0.475	-0.0335	0.615	1.99	-0.0143	2.94	-0.0319	1.95
